# Test results taken from publication PMC11062922 (Nature Chemical Biology, 2023).
# Read-outs that look alike come from different tables or passages of the source.
# Key:
# Design in all cases: species or system human, MV4-11 + K-562 + COLO205 + SK-N-BE2 + OVCAR-8
# ACVR1B = conditions: read-out: apparent Kd, n = 1
# ADCK1 = conditions: read-out: apparent Kd; compound concentrations:100 nM and 1000 nM (sheet 'Samples'); n = 1
# PIK3CA = conditions: read-out: apparent Kd, n = 1
# PIK3CD = conditions: read-out: apparent Kd; compound concentrations:100 nM and 1000 nM (sheet 'Samples'); n = 1
# PKN1 = conditions: read-out: apparent Kd; compound concentrations:100 nM and 1000 nM (sheet 'Samples'); n = 1
# PKN2 = conditions: read-out: apparent Kd; compound concentrations:100 nM and 1000 nM (sheet 'Samples'); n = 1
# RAB5C = conditions: read-out: apparent Kd; compound concentrations:100 nM and 1000 nM (sheet 'Samples'); n = 1
# TTN = conditions: read-out: apparent Kd; compound concentrations:100 nM and 1000 nM (sheet 'Samples'); n = 1
# ATM = conditions: read-out: apparent Kd; compound concentrations: 100 nM and 1000 nM (sheet 'Samples'), CATDS: 0.55136512573741903; n = 1
# PIP4K2C = conditions: read-out: apparent Kd; compound concentrations: 100 nM and 1000 nM (sheet 'Samples'), CATDS: 0.19748549423912701; n = 1
# PRKAG2 = conditions: read-out: apparent Kd, compound concentrations: 100 nM and 1000 nM (sheet 'Samples'), n = 1
# CSNK2A1;CSNK2A3 = conditions: read-out: apparent Kd; compound concentrations:100 nM and 1000 nM (sheet 'Samples'); n = 1
# CSNK2A2 = conditions: read-out: apparent Kd; compound concentrations:100 nM and 1000 nM (sheet 'Samples'); n = 1
# PRKD2 = conditions: read-out: apparent Kd; compound concentrations:100 nM and 1000 nM (sheet 'Samples'); n = 1
# PRKD3 = conditions: read-out: apparent Kd; compound concentrations:100 nM and 1000 nM (sheet 'Samples'); n = 1
# CIT = conditions: read-out: apparent Kd, n = 1
# CSNK1D = conditions: read-out: apparent Kd, n = 1
# GRK6 = conditions: read-out: apparent Kd; compound concentrations: 100 nM and 1000 nM (sheet 'Samples'), CATDS: 0.11057023586935499; n = 1
# MAPK14 = conditions: read-out: apparent Kd, n = 1
# MAPKAPK2 = conditions: read-out: apparent Kd; compound concentrations: 100 nM and 1000 nM (sheet 'Samples'), CATDS: 0.164691534232419; n = 1
# PKN3 = conditions: read-out: apparent Kd, n = 1
# CSNK1E = conditions: read-out: apparent Kd; compound concentrations:100 nM and 1000 nM (sheet 'Samples'); n = 1
# MAP4K2 = conditions: read-out: apparent Kd; compound concentrations:100 nM and 1000 nM (sheet 'Samples'); n = 1
# RIPK2 = conditions: read-out: apparent Kd; compound concentrations:100 nM and 1000 nM (sheet 'Samples'); n = 1
# TESK2 = conditions: read-out: apparent Kd; compound concentrations:100 nM and 1000 nM (sheet 'Samples'); n = 1
# TGFBR2 = conditions: read-out: apparent Kd; compound concentrations:100 nM and 1000 nM (sheet 'Samples'); n = 1
# ADCK3 = conditions: read-out: apparent Kd; compound concentrations: 100 nM and 1000 nM (sheet 'Samples'), CATDS: 0.14880786658068901; n = 1
# AKT2 = conditions: read-out: apparent Kd; compound concentrations: 100 nM and 1000 nM (sheet 'Samples'), CATDS: 0.130692249594417; n = 1
# PIM2 = conditions: read-out: apparent Kd; compound concentrations: 100 nM and 1000 nM (sheet 'Samples'), CATDS: 0.15422664553474699; n = 1
# ACVR2B = conditions: read-out: apparent Kd; compound concentrations: 100 nM and 1000 nM (sheet 'Samples'), CATDS: 1; n = 1
# [1] = compound concentrations:100 nM and 1000 nM (sheet 'Samples')
compound,measurement,setting,value
Cl.Cl.c1ccc(-c2cc3ccncc3cc2OC2CCNCC2)cc1.c1ccc(-c2cc3ccncc3cc2OC2CCNCC2)cc1 [GSK1122999D],potency estimated from few doses,ACVR1B; [1],1160 nM
same,potency estimated from few doses,ADCK1,1280 nM
same,potency estimated from few doses,PIK3CA; [1],287 nM
same,potency estimated from few doses,PIK3CD,179 nM
same,potency estimated from few doses,PKN1,2030 nM
same,potency estimated from few doses,PKN2,2040 nM
same,potency estimated from few doses,RAB5C,1190 nM
same,potency estimated from few doses,TTN,886 nM
NC(=O)c1cc(-c2ccncc2)cc(-c2ccccc2)c1N [GSK625137A],potency estimated from few doses,"ACVR1B; compound concentrations: 100 nM and 1000 nM (sheet 'Samples'), CATDS: 0.24390652724185299",1010 nM
same,potency estimated from few doses,ATM,223 nM
same,potency estimated from few doses,PIP4K2C,1780 nM
same,potency estimated from few doses,PRKAG2; CATDS: 0.19909509316552701,1730 nM
Cc1cccc(-c2nc(Nc3ccc4[nH]ncc4c3)c3ccccc3n2)n1 [GW857175X],potency estimated from few doses,ACVR1B; [1],89 nM
same,potency estimated from few doses,CSNK2A1;CSNK2A3,4.12 nM
same,potency estimated from few doses,CSNK2A2,3.3 nM
same,potency estimated from few doses,PRKD2,8.89 nM
same,potency estimated from few doses,PRKD3,35.5 nM
CSc1cccc2c(-c3ccncn3)c(-c3ccc(F)cc3)nn12 [GW514786X],potency estimated from few doses,"ACVR1B; compound concentrations: 100 nM and 1000 nM (sheet 'Samples'), CATDS: 0.17509937322487801",801 nM
same,potency estimated from few doses,"CIT; compound concentrations: 100 nM and 1000 nM (sheet 'Samples'), CATDS: 0.11106465565946499",2190 nM
same,potency estimated from few doses,"CSNK1D; compound concentrations: 100 nM and 1000 nM (sheet 'Samples'), CATDS: 0.131295791130774",1420 nM
same,potency estimated from few doses,GRK6,2220 nM
same,potency estimated from few doses,"MAPK14; compound concentrations: 100 nM and 1000 nM (sheet 'Samples'), CATDS: 0.16800162105717001",863 nM
same,potency estimated from few doses,MAPKAPK2,895 nM
same,potency estimated from few doses,"PKN3; compound concentrations: 100 nM and 1000 nM (sheet 'Samples'), CATDS: 0.17855560727929401",774 nM
Cc1cccc(-c2nc(Nc3ccncc3)c3ccccc3n2)n1 [GW855857X],potency estimated from few doses,ACVR1B; [1],0.502 nM
same,potency estimated from few doses,CIT; [1],1120 nM
same,potency estimated from few doses,CSNK1D; [1],897 nM
same,potency estimated from few doses,CSNK1E,1190 nM
same,potency estimated from few doses,MAP4K2,1630 nM
same,potency estimated from few doses,MAPK14; [1],1470 nM
same,potency estimated from few doses,PKN3; [1],75.5 nM
same,potency estimated from few doses,PRKD2,3.39 nM
same,potency estimated from few doses,PRKD3,6.73 nM
same,potency estimated from few doses,RIPK2,590 nM
same,potency estimated from few doses,TESK2,1340 nM
same,potency estimated from few doses,TGFBR2,855 nM
COc1ccc(-c2ccc3c(NC(=O)C4CC4)n[nH]c3n2)cc1 [SB-711237],potency estimated from few doses,"ACVR1B; compound concentrations: 100 nM and 1000 nM (sheet 'Samples'), CATDS: 0.16866039240373501",1180 nM
same,potency estimated from few doses,ADCK3,1590 nM
same,potency estimated from few doses,AKT2,2260 nM
same,potency estimated from few doses,"PIK3CA; compound concentrations: 100 nM and 1000 nM (sheet 'Samples'), CATDS: 0.46102021867548298",210 nM
same,potency estimated from few doses,PIM2,1450 nM
same,potency estimated from few doses,PRKAG2; CATDS: 0.141920033586769,1790 nM
Cc1ccc(Nc2ccnc(Nc3ccc(C)c(F)c3)n2)cc1O.Cl [GW582868A],potency estimated from few doses,ACVR2B,664 nM
